MITF TRPM1 HTS = activators of MITF-driven TRPM1 promoter reporter, primary screen, cell-based, SK-MEL-5, luciferase, single point | SK-MEL-5 TRPM1-promoter luciferase, 24 h; % of positive control, neutral wells = 0 | AID 588334, 2011 | activation, % at 12.5 µM | 300,000 compounds, 0.75% hits;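 active = mean activation of at least 80% with every replicate also reaching 80%; inconclusive = mean reaches 80% but some replicate falls short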;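 note: 0% = neutral control wells and 100% = parthenolide positive control wells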
HSF1 inh = HSF1 inhibitors in luciferase reporter cells, primary screen, cell-based, NIH3T3, luminescence | activity change, negative = inhibition, % at 7.5 µM (by protocol) | 300,000 compounds, 0.77% hits | NIH3T3-HGL HSE-luciferase, MG132-induced, luminescence 8 h; active compounds read low | AID 2098, 2009;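 active = more than half of replicate wells show activity change below -50%, luminescence cut by over half; inconclusive = some wells, but at most half, below -50%; inactive = no replicate well below -50%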;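 note: luciferase reports HSF-1 transcriptional activity via heat shock element; 0% = median of DMSO wells and -100% = zero luminescence signal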
esBAF inh = Bmi1 luciferase reporter increase in mESCs, primary screen, esBAF inhibitor project, mouse ES cells, Bmi1 luciferase knock-in, single point | reporter increase, % at 12.5 µM | 350,000 compounds, 2% hits | 24 h; 100% = twice the neutral-well signal; in the data active = activation above about 40%; inconclusive = no clear call, values can overlap the other calls;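 note: 0% = median of the plate's neutral control wells and 100% = double that signal; a rise in the Bmi1 reporter signal indicates esBAF inhibition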
Wnt act = Wnt/beta-catenin pathway activators, primary screen, cell-based, plate reader, single point; Wnt/beta-catenin reporter cell assay, activator; activation, % at 9.35 µM; 300,000 compounds, 1.2% hits; in the data active = activation above about 30%, passing the limit was not always enough; inconclusive = no clear call, values can overlap the other calls;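 note: 0% = neutral control wells and 100% = positive control wells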
HSF-1 act = HSF-1 activators, primary screen, NIH3T3-HGL cells, MG132 stress, luminescence, single point. activation, % at 9 µM. NIH3T3-HGL HSF-1 luciferase reporter, 8 h; 100% = twice DMSO control signal. AID 504408, 2011. 300,000 compounds, 1.7% hits;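 active = mean replicate activation of at least 50% with a set share of replicates each reaching 50%; inconclusive = only one of those two conditions met; inactive = mean below 50% and too few replicates reaching it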;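 note: 0% = median of the neutral control wells and 100% = twice that signal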
An asterisk follows results filed as active; ? = inconclusive; / = no result shown. Rows were chosen to be rich in hits. Some 3.9% of all compounds tested hit in one or more screens of this group.

SMILES	MITF TRPM1 HTS	HSF1 inh	esBAF inh	Wnt act	HSF-1 act
Cc1ccc(N/C=C/c2onc(C)c2[N+](=O)[O-])cc1	113.4*	-0.3	-10.0	39.6*	10.5
Cc1ccc(NC(=S)Nc2cccc3cnccc23)cc1C	10.6	8.7	45.5*	-0.9	34.2
CN(Cc1nc(-c2ccccn2)no1)S(=O)(=O)c1ccccc1	/	/	1.7	1.1	/
C[C@@H]1CN([C@H](C)CO)S(=O)(=O)c2ccc(-c3ccccc3F)cc2O[C@@H]1CN(C)Cc1cncnc1	/	/	-4.9	/	/
O=C(NN1C(=O)C2C(C1=O)C1C=CC2C12CC2)c1ccc(Cl)cc1 (stereo unspecified)	/	23.7	/	-0.4	65.3*
Cc1cnc(NC(=O)COc2ccc3c(c2)CCC3)s1	40.0	26.0	18.4	43.1*	46.0
COc1cccc(C#Cc2ccc3c(c2)O[C@@H](CN(C)C)[C@@H](C)CN([C@@H](C)CO)S3(=O)=O)c1	/	/	-1.1	/	/
CNC[C@H]1Oc2c(NC(=O)C3CCOCC3)cccc2C(=O)N([C@@H](C)CO)C[C@H]1C	/	/	1.4	/	/
Cc1nc(NC(=O)CCc2ccccc2)sc1C	65.9	10.2	56.7*	4.8	9.4
Clc1ccccc1OCc1nc(-c2ccc(Br)o2)no1	/	29.0	54.4*	15.8	35.3
COC(=O)C1=C(C)NC2=C(C(=O)CC(C)(C)C2)C1c1cn(Cc2ccc(Br)cc2)nc1-c1ccccc1 (stereo unspecified)	-4.1	37.3	7.8	/	74.1*
Cc1ccc(C(O)c2ncc(-c3ccc4ccccc4c3)[nH]2)cc1 (stereo unspecified)	/	/	53.3*	-1.8	/
Cc1[nH]n(C(N)=S)c(=O)c1N=Nc1cccc(C(F)(F)F)c1	36.8	3.3	/	26.5	7.0
CCC(=O)OCC(=O)Nc1ccc(OC)cc1[N+](=O)[O-]	2.4	-2.5	-8.5	0.2	-11.5
CC(C)c1ccc(NC(=O)c2cc(Br)ccc2Br)cc1	29.1	14.8	71.8*	-0.9	8.1
Cc1cccc(-n2ncc3c(N(CCO)CCO)ncnc32)c1	57.3	6.6	20.2	6.4	19.6
O=C(Nc1ccccc1)c1cc(-c2ccccc2Cl)no1	56.3	24.7	55.8*	26.5	37.0
CC(=O)Nc1ccc(SCC(=O)N2CCN(S(=O)(=O)c3ccccc3)CC2)cc1	-8.4	-57.2*	-5.2	5.9	-64.6
CCC(=O)Nc1ccc2c(c1)C(=O)N(C)[C@H]1CC[C@@H](CC(=O)O)O[C@H]1CO2	/	/	2.0	/	/
O=C(/C=C/c1cccs1)Nc1sc2c(c1C(=O)O)CCCC2	-6.4	-1.1	61.7*	13.6	0.2
c1ccc(-c2nnc(-c3ccccn3)nn2)nc1	35.8	18.2	/	35.9*	24.6
Cc1cccc(-c2nnc(-c3cccc(NC(=O)Cc4cccs4)c3)o2)c1	55.6	32.7	80.5*	/	49.8
Cc1onc(-c2ccccc2Cl)c1C(=O)N1CCN(c2nc3ccccc3s2)CC1	-21.7	-1.6	-4.0	44.0*	-10.5
COc1ccc(C(=S)Nc2ccc(N(C)C)cc2)cc1	66.9	28.9	12.3	68.4*	59.6*
Cc1cccc(NC(=S)N2CCN(C(=O)c3ccco3)CC2)c1C	-4.5	20.5	-0.7	-0.3	60.5*
SMILES	MITF TRPM1 HTS	HSF1 inh	esBAF inh	Wnt act	HSF-1 act
CN(C)CC(=O)N[C@H]1C=C[C@H](CC(=O)NCc2ccc(Cl)cc2)O[C@@H]1CO	/	/	0.4	/	/
COc1cc(Nc2ncc3c(n2)CCN(C(=O)Nc2ccc(C(C)C)cc2)C3)cc(OC)c1OC	/	/	-0.6	-2.0	/
CCNC(=O)C[C@H]1C=C[C@@H](NS(=O)(=O)c2ccc(C)cc2)[C@@H](CO)O1	/	/	-2.2	/	/
COc1ccc(/C=N/Nc2nnc(C)n2N)cc1OC(C)=O	/	39.8	-3.6	5.8	79.6*
Cc1cccc(NC(=O)COc2ccc3c(c2)CCC3)n1	101.4*	/	9.9	1.7	/
CCOc1cc(N2CCOCC2)c(OCC)cc1NC(=O)CCS(=O)(=O)c1ccc(Cl)cc1	/	57.8	0.6	1.2	74.8*
COc1cccc(/C=C/C(=O)Oc2ccc(C(=O)c3ccc(F)cc3)cc2)c1	0.9	-3.6	/	6.3	8.1
CC1Oc2ccccc2N(CC(=O)NCc2ccccc2)C1=O (stereo unspecified)	34.5	-87.6*	/	-2.3	-90.3
CCOc1ccc(C(=O)Nc2ccc3[nH]ncc3c2)cc1	55.5	8.7	-37.4	54.6*	30.1
CN1c2ccc(-c3ccccc3)cc2[C@@H]2[C@@H](CCN2S(=O)(=O)c2ccccc2F)[C@@H]1CO	/	/	1.0	/	/
CCOc1cc(C(c2c(C)[nH][nH]c2=O)c2c(C)[nH][nH]c2=O)ccc1OCc1ccc([N+](=O)[O-])cc1	-10.1	94.7	2.2	/	128.8*
CO[C@@H]1CN(C)C(=O)c2ccc(NS(=O)(=O)c3cn(C)cn3)cc2OC[C@@H](C)N(Cc2cccc(C(F)(F)F)c2)C[C@H]1C	/	/	3.6	/	/
C[C@@H]1CCCCO[C@H](CN(C)C(=O)CCCN(C)C)[C@@H](C)CN([C@H](C)CO)C(=O)c2cc(NC(=O)CCC(F)(F)F)ccc2O1	/	/	0.1	/	/
CCN(CC)C(=O)CSc1nc(N)c(C#N)c(-c2cccs2)c1C#N	-7.2	-0.7	-2.4	6.8	-18.9
Cc1ccc(-n2ncc(Br)c(Br)c2=O)cc1	-83.1	-84.6*	-9.2	/	-85.5
CCCN(C)C[C@H]1OCCCC[C@@H](C)Oc2ccc(NC(=O)Nc3ccc(C(F)(F)F)cc3)cc2C(=O)N([C@@H](C)CO)C[C@H]1C	/	/	2.3	/	/
O=C(CSc1ccccn1)Nc1ccc(NC(=O)CSc2ccccn2)cc1	-7.9	-2.0	/	/	19.1
COC(=O)c1ccc2ccccc2n1	/	4.7	9.2	/	18.8
CCCC#Cc1cnc2c(c1)C(=O)N([C@@H](C)CO)C[C@@H](C)[C@@H](CN(C)C(=O)c1cccc(F)c1)O2	/	/	0.4	/	/
O=S(=O)(c1ccccc1)N1CC[C@@H]2[C@H]1c1cc(-c3ccccc3F)ccc1N[C@@H]2CO	/	/	0.9	/	/
O=C(Nc1ccc(C#Cc2ccccc2)cc1)C1CC1	/	34.2	?	/	82.4*
Cc1ccc(S(=O)(=O)N(C)C[C@H]2Oc3cc(C#Cc4ccncc4)ccc3S(=O)(=O)N([C@H](C)CO)C[C@@H]2C)cc1	/	/	-6.5	/	/
O=c1c2ccccc2nc(SCc2nnc(-c3ccccc3Br)o2)n1Cc1ccco1	1.1	63.5	-6.7	-3.1	96.7*
COc1ccccc1-c1cnc2c(c1)C(=O)N([C@H](C)CO)C[C@@H](C)[C@@H](CN(C)CC1CCOCC1)O2	/	/	-6.0	/	/
C[C@@H]1CN([C@H](C)CO)C(=O)c2cc(-c3cccc(C#N)c3)cnc2O[C@H]1CN(C)C(=O)C1CCCCC1	/	/	3.2	/	/
CCCCNC(=O)C1CC(c2cccc(F)c2)=NO1 (stereo unspecified)	89.5*	16.5	84.8*	31.9*	7.3
Cc1cccc(-c2noc(-c3csc([C@@H]4C[C@H](O)[C@@H](CO)O4)n3)n2)c1	/	/	-12.7	46.2*	/
Nc1nnc(COc2ccc(Br)cc2Br)s1	69.7	45.8	69.1*	10.6	92.2*

Compound activity from PubChem.
